This is a sample that favours compounds with a hit; in the whole collection about 1.1% have one here.
LANA-H2A inh = blocks KSHV LANA binding to histone H2A/H2B; cell-free LANA-H2A/H2B peptide, fluorescence polarization; inhibition, % (concentration not given with the values); AID 2629; Q9QR71; 320,000 compounds, 0.6% hits; in the data active = inhibition mostly above about 10%, no sharp cut-off; inactive = mostly below about 6.7%
IDE cell activ = activators of human insulin-degrading enzyme in cells | P14735 | HEK cells, FAbeta-B cleavage, fluorescence polarization; 0% vehicle, 100% cell-free pure enzyme wells | activation, % at 5.96 µM | 340,000 compounds, 0.073% hits | AID 493087;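 active = activation above the mean of all tested compounds plus 3 SD, set per screening campaign, cut at about 17% in these data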
IDE inh = cellular human IDE inhibition; HEK cells, FAbetaB cleavage, fluorescence polarization; 320,000 compounds, 0.41% hits; inhibition, % at 5.59 µM; P14735;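 active = percent inhibition above the average of all tested compounds plus 3 SD, set per screening campaign, cut at about 16% in these data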;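 note: IDE supplied by intact live HEK cells; FP after avidin binding of uncleaved biotin substrate so inhibition keeps polarization high; 0% = DMSO wells and 100% = 60 µM reference IDE inhibitor Ii1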
HDAC3 inhib = blocks human histone deacetylase 3 | recombinant HDAC3, fluorogenic peptide/trypsin coupled, fluorescence | 320,000 compounds, 0.15% hits | AID 2718 | inhibition, % at 8.3 µM | O15379; in the data active = inhibition above about 26%, passing the limit was not always enough
* = called active by the depositor; . = no result given; + = active, no number; ! = repeats disagree.

SMILES | LANA-H2A inh | IDE cell activ | IDE inh | HDAC3 inhib
COc1ccc(OC)c(N(CC(=O)NCCc2ccc(OC)c(OC)c2)S(=O)(=O)c2ccccc2)c1 | 2.9 | -2.6 | -1.8 | -1.7
CC(=O)c1ccc(N2CCN(S(=O)(=O)c3cn(C)cn3)CC2)cc1 | 8.8* | -0.3 | 1.0 | -5.3
O=C(OC(C(=O)NCc1ccc2c(c1)OCO2)c1ccncc1)c1ccc(Cl)nc1 (stereo not drawn) | 0.9 | 6.4 | 2.4 | -3.2
CC(C)(C)C(=O)Nc1ccnn1C1CCN(C(=O)c2ccc(Cl)cc2F)CC1 | 25.7* | -1.1 | 0.6 | 10.2
COc1ccc(/C=C2/SC(=S)N(CC(=O)O)C2=O)cc1OCc1ccc(Cl)cc1 | 1.2 | 2.8 | -3.6 | 8.1
O=C(c1ccco1)N1N=C(c2cccs2)CC1c1ccco1 (stereo not drawn) | -0.8 | -0.1 | -0.4 | -4.7
Cc1ccccc1OCC1CN(CN2CCOCC2)C(=O)O1 (stereo not drawn) | 23.5* | 5.3 | -0.6 | 1.7
Cc1cccnc1Nc1nc(-c2ccccc2)cs1 | 23.0* | 2.1 | 2.8 | 4.7
CC12CCC(=O)N1C(C(=O)Nc1cc(S(=O)(=O)N3CCCCCC3)ccc1OCC(F)(F)F)CS2 (stereo not drawn) | -0.1 | -0.3 | -0.8 | 2.4
Cc1cccc(Cn2c(N(C)CCO)nc3c2c(=O)[nH]c(=O)n3C)c1 | 14.1* | -0.1 | -1.0 | -1.2
N=c1n(Cc2ccccc2)c2ccccc2n1CC(O)COc1ccc(Cl)cc1Cl (stereo not drawn) | . | 20.4* | . | .
Cc1cc(C)cc(S(=O)(=O)c2cnc3ccccc3n2)c1 | 13.8* | 7.0 | 0.3 | 3.1
CCOc1ccc(C(CC(=O)O)NC(=O)Cc2ccc(Cl)cc2)cc1 (stereo not drawn) | 0.9 | 3.8 | 1.7 | -6.7
COc1cc(/C=C2\SC(=S)N(NS(=O)(=O)c3ccc(C)cc3)C2=O)cc(OC)c1OC | 5.9 | -0.1 | 0.3 | 4.7
COc1cc(NC(=O)COc2ccccc2)c(OC)cc1NC(C)=O | 14.3* | 2.5 | 2.7 | 2.7
CCN(C[C@H]1N[C@@](C)(C(=O)OC)[C@H]2C(=O)N(C)C(=O)[C@@H]12)C(=O)c1ccc(F)cc1 | . | -2.0 | -0.4 | .
Cc1cc(F)ccc1NC(=O)C1CCCO1 (stereo not drawn) | 0.9 | 7.9 | -1.0 | 4.7
C[C@@]12CC(=O)NC1N(C(=O)c1ccccc1)C(c1ccccc1OC(=O)c1ccccc1)C2 (stereo partly drawn) | -0.9 | 2.2 | -1.2 | -2.2
Cc1cccc(Nc2nc(OCC#N)nc(N(C)C)n2)c1 | 7.2 | -2.7 | 2.2 | -1.0
Cc1nonc1OCCNCCNc1ccccc1[N+](=O)[O-] | 23.8* | -0.2 | 0.9 | 1.9
CCOc1ccc(C(=O)Nc2ccc(S(=O)(=O)N3C[C@@H]4C[C@@H](C3)c3cccc(=O)n3C4)cc2)cc1 | 17.4* | -8.9 | 11.6 | 4.3
Cc1ccccc1S(=O)(=O)N1[C@@H](c2ccc(Cl)cc2)C(C(=O)O)=CC[C@H]1c1ccc(Cl)cc1 | 60.0* | 3.2 | 4.2 | 7.6
CC(C)C(NC(=O)OCc1ccccc1)C(=O)NC(Cc1ccc(O)cc1)C(=O)O (stereo not drawn) | -2.1 | 2.2 | -1.7 | -5.4
O=C(Nc1ccccc1Oc1ccsc1C(=O)O)c1ccccc1 | -2.9 | -1.5 | -4.3 | 2.2
CC(=O)Nc1ccc(S(=O)(=O)N(Cc2ccccc2)C(C)C)cc1 | -0.5 | 0.4 | 1.7 | 5.3
SMILES | LANA-H2A inh | IDE cell activ | IDE inh | HDAC3 inhib
O=C(c1ccco1)N1CCN(c2ncnc3c2[nH]c2ccc(Cl)cc23)CC1 | -1.9 | . | 67.5* | -2.8
CCOc1cc(C(=O)OC(C(=O)NC(=O)NC)c2ccccc2)ccc1OCC(=O)N1CCOCC1 (stereo not drawn) | 3.8 | 1.7 | -0.6 | 26.6*
CN(C)CCCN(C(=O)CCS(=O)(=O)c1ccccc1)c1nc2cc3c(cc2s1)OCO3 | -0.8 | -0.3 | -1.2 | 6.6
COc1ccc(N=CC2=C(Nc3ccc(OC)cc3)c3c(C)nn(-c4ccccn4)c3CC2)cc1 | 59.9* | . | -7.2 | -4.6
O=C(N/C(=C\c1ccco1)C(=O)N1CCCC1CO)c1ccccc1 (stereo not drawn) | 21.3* | 1.5 | -6.1 | 1.6
C=CCN1C(=O)/C(=C/c2ccc(OC)cc2)S/C1=N/c1nccs1 | -7.4 | 0.3 | 0.7 | -0.3
COc1ccc(N2CCN(S(=O)(=O)CCNC(=O)C3CC3)CC2)cc1 | -7.2 | -1.1 | 4.1 | -4.7
Cc1nn(-c2ccc(Cl)cc2)c2[nH]c(=O)c(CNCc3ccc4c(c3)OCO4)cc12 | 24.5* | 8.7 | 3.1 | -0.1
O=C(NCC1COc2ccccc2O1)c1cccc(S(=O)(=O)N2CCOCC2)c1 (stereo not drawn) | 26.5* | 1.1 | -0.4 | 2.8
CC(=O)N1CCC(=O)Nc2ccc([N+](=O)[O-])cc21 | 0.0 | 20.1* | 9.1 | 1.9
Cc1cc(C)cc(OCC(=O)OCCN2C(=O)c3ccccc3C2=O)c1 | 2.9 | 4.5 | -6.5 | 3.5
COc1cccc2[nH]c3c(N4CCc5ccccc5C4)ncnc3c12 | -7.3 | . | 1.9 | 1.5
O=C(COc1ccccc1)NC1CCCCCCC1 | 8.9* | 1.2 | 6.4 | 1.9

Source: PubChem
